Screening results: PubChem BioAssay, several laboratories
LGR2 inh – inhibitors of bursicon-induced LGR2 CRE-luciferase signal, primary screen, cell-based, HEK293, CRE-luciferase reporter, bursicon stimulation; Drosophila bursicon receptor LGR2 (rickets); bursicon-stimulated, 4 h; inhibition, % at 9.99 µM; 0.35% of 380,000 active; AID 720647, 2013;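 active = drop in luminescence signal, shown as inhibition above about 50% in the replicate tests, limit read from the data, passing the limit was not always enough; inconclusive = probably only some replicates passing the limit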;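 also: agonist challenge used bursicon conditioned medium at about half maximal strength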
TWEAK Fn14 block – inhibitors of TWEAK-Fn14 signaling, primary screen, luciferase reporter cells, uHTS; TWEAK-stimulated Fn14 reporter cells, luciferase luminescence, 8 h; inhibition, % at 10 µM; 2% of 360,000 active; AID 1159606, 2016; in the data active = inhibition above about 50%
EWS-Fli inh – EWS/Fli-driven NR0B1 reporter inhibitors, primary screen, A673 cells, NR0B1 luciferase, luminescence, MLPCN library; viability-normalised; inhibition, % at 12.6 µM; 0.67% of 350,000 active;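 active = mean inhibition of at least 50% after viability correction, with every replicate also passing that limit; inconclusive = mean reaches 50% but only one of two replicates passes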;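 also: firefly luciferase signal divided by Alamar Blue viability fluorescence both relative to DMSO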
PAX8 inh HTS – inhibitors of PAX8-driven TPO luciferase reporter, primary screen, RMG-I cells, single concentration. inhibition, % at 12.6 µM. 1.2% of 360,000 active. SteadyGlo, 24 h. AID 652154, 2013;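 active = mean replicate inhibition at least 60% with every replicate also reaching 60%; inconclusive = only one of the two criteria is met; inactive = mean below 60% and not all replicates reaching 60%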;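 also: luciferase light reporting Pax8 driven TPO promoter activity; plate controls were median of neutral control wells for no effect and mitoxantrone controls for full effect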
TROY signal inh – inhibitors of TROY-driven NF-kB signaling, primary screen, Q293 LMP1-TROYcd cells, NF-kB luciferase, uHTS; Q293 LMP1-TROYcd NF-kB luciferase reporter, 4 h; inhibition, % at 10 µM; 0.98% of 360,000 active;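 active = compounds whose plate-normalised and pattern-corrected inhibition of the luciferase reporter signal at the single screening dose is 50% or more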
An asterisk follows results filed as active; u = inconclusive; x = no result given. Compounds with a hit are over-represented: about 2.8% of the library has one in this group of screens.

SMILES	LGR2 inh	TWEAK Fn14 block	EWS-Fli inh	PAX8 inh HTS	TROY signal inh
C=CCNc1ncnc2c1cnn2-c1ccc(Cl)cc1	x	25	-23	-250	-8
O=C(Nc1ccccc1N1CCN(C(=O)c2ccc(Cl)cc2)CC1)c1ccc([N+](=O)[O-])o1	x	13	x	x	-19
C/C(=N/Nc1ccc(C(=O)c2c(C)cc3ccccn23)cc1[N+](=O)[O-])c1ccc(O)cc1	1	53*	18	x	14
Cc1cnc(NC(=O)C2COc3ccccc3O2)s1 (stereo not given)	x	95*	x	x	60*
CCC(=O)N1C[C@H](C)[C@@H](OC)CN(C)C(=O)c2cc(NC(=O)C3CCOCC3)ccc2OC[C@@H]1C	1	x	1	-14	x
CC(C)NC(=O)N(C)C[C@H]1OCCCC[C@@H](C)Oc2ccc(NC(=O)Cc3ccccc3)cc2C(=O)N([C@H](C)CO)C[C@@H]1C	-5	x	x	-3	x
N#C[C@H]1[C@@H](c2ccc(C#Cc3cccc(F)c3)cc2)[C@H](CO)N1C(=O)C1CCC1	3	x	-2	52	x
C(=C\c1ccc2ccccc2n1)/c1ccccc1	94*	74*	74*	-7	57*
CC(C)C[C@H](CO)Nc1nc(Nc2cccc(Cl)c2)c2ncn(C(C)C)c2n1	25	79*	-30	9	47
Cc1nc(C)c(C(=O)Nc2nc3c(C)cccc3s2)o1	-5	70*	x	x	35
O=Nc1ccc(NO)c2ccccc12	-18	71*	-19	6	36
Cc1cc2nc(-c3ccc(SCc4ccc(C#N)cc4)nc3)[nH]c2cc1C	8	58*	-25	x	47
CC(=O)Nc1cccc(-c2ccnc3c2CC(C(=O)Nc2cccc(Oc4ccccc4)c2)O3)c1 (stereo not given)	19	57*	14	33	41
O=C(CCc1nc2ccccc2c(=O)[nH]1)Nc1cc(C(F)(F)F)ccc1N1CCCC1	-16	62*	3	21	51*
C[C@@H]1CCCCO[C@H](CN(C)Cc2ccc(C(F)(F)F)cc2)[C@@H](C)CN([C@H](C)CO)C(=O)c2cc(NS(=O)(=O)c3ccc(Cl)cc3)ccc2O1	3	x	2	-14	x
COc1cc(CC(NC(C)=O)C(=O)NC2CCN(C(=O)C3CC3)CC2)cc(OC)c1 (stereo not given)	1	13	12	9	55*
Cc1oc(-c2ccc(Cl)cc2)nc1CSCC(=O)NC1CCN(Cc2ccccc2)CC1	6	21	26	38	-3
COc1ccc(S(=O)(=O)N2CCCCN3[C@H](CO)[C@H](c4ccc(C5=CCCCC5)cc4)[C@H]3C2)cc1	x	x	0	65*	x
COCCCn1c(-c2ccc(S(=O)(=O)N3CCOCC3)cc2)csc1=Nc1ccccc1	9	71*	x	-2	29
CCOCCOC(=O)C1=C(C)N(C)C(=O)NC1c1ccccc1Cl (stereo not given)	x	53*	x	x	x
CO[C@H]1CN(C)C(=O)c2ccc(NS(=O)(=O)c3ccccc3)cc2OC[C@@H](C)N(C)C[C@@H]1C	9	x	8	x	x
CCC(=O)N1C[C@H](C)[C@@H](OC)CN(C)C(=O)c2cc(NC(=O)NC3CCCC3)ccc2OC[C@H]1C	11	x	x	-7	x
CC(C)CC#Cc1ccc([C@H]2[C@@H](CO)N3C(=O)CN(C(=O)Cc4cccnc4)C[C@H]23)cc1	1	x	-5	0	x
Cc1nn(-c2ccccc2)c(C)c1/C=N/NC(=O)CSc1nnc(SCc2ccc(Cl)cc2)s1	x	83*	-30	-30	18
C[C@H]1CN([C@@H](C)CO)C(=O)Cc2cc(NC(=O)Cc3ccccc3)ccc2O[C@@H]1CN(C)CC1CCCCC1	8	x	6	-6	x
SMILES	LGR2 inh	TWEAK Fn14 block	EWS-Fli inh	PAX8 inh HTS	TROY signal inh
CCOc1ccc(C2=Nn3c(nnc3-c3ccccc3OC)SC2)cc1	x	-16	x	95*	15
O=S(=O)(N1CCCCC1)N1CCN(CC(O)COc2ccc3cc(Br)ccc3c2)CC1 (stereo not given)	31	46	x	x	45
O=C(NNC(=O)c1ccccn1)c1cccc([N+](=O)[O-])c1	-2	5	16	26	16
N/C(=N\OC(=O)c1ccc(Cl)c(Cl)c1)c1ccccn1	68*	80*	x	x	39
Cc1noc(C)c1NC(=O)Nc1ccc2c(c1)C(=O)N(C)[C@H]1CC[C@H](CC(=O)N[C@@H]3CCN(Cc4ccccc4)C3)O[C@H]1CO2	-3	x	-3	-25	x
COc1cc(OC)cc(C2=Cc3ccccc3C(CC(C)=O)N2c2ccc(-c3cncnc3)cc2)c1 (stereo not given)	15	16	11	41	-20
COc1ccc(S(=O)(=O)Nc2ccc3c(c2)C(=O)N([C@H](C)CO)C[C@H](C)[C@H](CN(C)S(=O)(=O)c2ccc(F)cc2)OCCCC[C@@H](C)O3)cc1	u	x	2	0	x
O=C(Nc1ccc(CN2CCOCC2)cc1)c1ccc(-c2cccc(Cl)c2)o1	x	57*	x	x	45
COc1ccccc1NC(=O)N1[C@@H]2CNC[C@H]1C2c1ccc(-c2cccc(C#N)c2)cc1 (stereo not given in full)	14	x	x	x	x
C[C@H](CO)N1C[C@H](C)[C@@H](CN(C)C(=O)CC2CC2)Oc2cc(-c3ccncc3)ccc2S1(=O)=O	-2	x	-4	x	x
COc1ccc(Cn2c(-c3ccc(C)cc3)c[n+]3ccccc23)cc1	13	33	5	88*	18
Nc1c(C(=O)NCc2ccco2)c2nc3ccccc3nc2n1CCc1ccccc1F	x	44	x	x	54*
COc1cccc(S(=O)(=O)N[C@@H]2C=C[C@H](CC(=O)NCc3ccccc3)O[C@@H]2CO)c1	-4	x	x	x	x
C[C@@H]1CN([C@H](C)CO)C(=O)c2cccc(NS(=O)(=O)c3cn(C)cn3)c2O[C@@H]1CN(C)Cc1ccccc1	9	x	-2	-5	x
COc1ccc(-n2ncc(Cl)c(Cl)c2=O)cc1	106*	98*	55*	105*	56*
Cc1noc(C)c1NC(=O)N[C@H]1CC[C@@H](CCNC(=O)C2CCCC2)O[C@H]1CO	7	x	2	-2	x
O=C(C[C@H]1CC[C@H]2[C@@H](COC[C@@H](O)CN2S(=O)(=O)c2cccc(Cl)c2)O1)NC1CCC1	-5	x	-2	-1	x
Cc1cccc(C(=O)OCC(=O)NCc2cccs2)c1	x	2	6	0	-29
